Experimental findings from PubChem BioAssay are described below.

A short description of assay [1]: P. berghei load reduction in hepatocytes – cell-based, HepG2, luciferase luminescence, HepG2 viability, primary screen (AID 624349; in the data active = parasite load remaining mostly below about 12%, no sharp cut-off; inactive = mostly above about 10%;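 note: 100% = mean of DMSO negative control wells on the same plate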). The following applies: P. berghei liver stage in HepG2, luciferase luminescence, concentration not given here; parasite load remaining: stronger effect = lower value; viability: measured here: HepG2 viability without parasites.
Assay [2] can be described thus: Wnt pathway potentiators raising nuclear beta-catenin – imaging, WNT3A-conditioned medium, mouse C2C12, NPC library, primary screen (AID 1117326; in the data active = nuclear beta-catenin stimulation mostly above about 4.2%, no sharp cut-off; inactive = mostly below about 10%). The following applies: stronger effect = higher value.
Assay [3] can be described thus: stimulators of insulin release from INS-1E, primary screen, cell-based, 5 mM glucose, NPC library (AID 1117329). The following applies: rat INS-1E insulin secretion, at 10 µM, stronger effect = higher value.
Assay [4] is described as follows: growth inhibition of GSK3B-pretreated HCT116 cells – cell-based, CellTiter-Glo, 0.2 to 20 µM (AID 1117336;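 active = compounds lowering colon cancer cell viability after pretreatment blocking the GSK3B kinase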). The following applies: HCT116 viability after GSK3B inhibitor, at 20 µM, stronger effect = higher value. (In general: ATP-based viability assays read luminescence as a measure of living cells.)
The nature of assay [5]: inhibition of endothelial tube formation, primary screen, imaging, VEGF stimulated, CD31 staining, tube area, NPC library (AID 1117340;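 active = compound that reduces growth-factor-driven endothelial tube area in a mixed cell culture, no cutoff stated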). The following applies: VEGF-stimulated ADSC/ECFC co-culture, at 10 µM, stronger effect = higher value.
Assay [6] can be described thus: GLP1 release stimulators, primary, NCI-H716, NPC library (AID 1117341;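 active = compound raises GLP1 secretion from the human gut endocrine cells, with no numeric limit stated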). The following applies: NCI-H716 cells, at 10 µM, stronger effect = higher value.
The nature of assay [7]: HCT116 colon cancer cell growth inhibition, primary screen, CellTiter-Glo luminescence, NPC library (AID 1117342;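 active = compounds that lower survival of HCT116 colon cancer cells in the luminescence readout, no numeric limit stated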). The following applies: at 20 µM (top of the series).
Assay [8] in a line: reduced SW480 viability measured with CellTiter-Glo, NPC library, primary (AID 1117343;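 active = compounds that lower viability of the colon cancer cells in the luminescence readout, with no numeric limit stated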). The following applies: CellTiter-Glo luminescence; at 20 µM (top of the series) unless noted.
Assay [9] can be described thus: NPC library primary testing for decreased DLD-1 cell viability via CellTiter-Glo (AID 1117346;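 active = compounds that lower survival of DLD-1 colon cancer cells in the luminescence readout, no cutoff given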). The following applies: DLD-1 viability, CellTiter-Glo luminescence; at 20 µM (top of the series).
Assay [10] is described as follows: EMT-state selective cytotoxicity in co-culture – imaging, PC-3E GFP, TEM4-18 mCherry, primary screen (AID 1345086;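 active = compounds killing one labelled cell type while sparing the other, by normalised counts and ratio limits, not self-fluorescent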;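 for all read-outs here: cells exposed to compound for 72 h before imaging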;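 for red/green cell ratio (normalised): normalised mesenchymal count divided by normalised epithelial count so high means epithelial killing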). The following applies: PC-3E GFP / TEM4-18 mCherry co-culture, imaging cell counts, at 1 µM; for red/green cell ratio (normalised): actives lie on both sides, counts scaled to control wells, 1 = unselective.
A short description of assay [11]: viability loss with induced miR-34 in A549 – imaging, A549 dox-inducible miR-34, nuclei and caspase counts, primary screen (AID 1347080;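 active = compounds whose cell count with miR-34 switched on is under 0.7 times the count with it off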). The following applies: A549 miR-34 inducible, Hoechst nuclei count, 48 h.
Assay [12] concerns the target NAD(+) hydrolase SARM1 (Homo sapiens) (UniProt Q6SZW1). Put plainly: blocking NAD cleavage by SARM1 SAM-TIR – cell lysate, NAD-Glo luminescence (AID 1508614;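 active = compound whose remaining NAD level is above about 45 nM, limit read from the data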;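 note: higher remaining NAD means stronger inhibition of SARM1 NADase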). The following applies: SAM-TIR HEK293T lysate NADase, at 1 µM, stronger effect = higher value.
The nature of assay [13]: MELAS cybrid and Rieske KO viability enhancers – cell-based, MELAS cybrids, Rieske KO mouse fibroblasts, CellTiter-Glo, primary screen (AID 1508586;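 active = mean z-score across replicates of 1.96 or higher in either the MELAS or the Rieske mutant cell line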;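 note: z relative to plate mean and SD of compound and empty wells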). The following applies: low glucose.
The nature of assay [14]: galactose survival enhancers in mitochondrial complex I cybrids – cell-based, galactose medium, ATP luminescence, primary screen (AID 1645843;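 active = z-score of at least 1.8 in each of two replicates, scored against plate mean and spread of sample wells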;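 note: positive z means more ATP and so rescue of galactose-driven cybrid death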). The following applies: complex I mutant cybrid cells, 72 h, stronger effect = higher value.
[15] abbreviates: measured here: epithelial PC-3E GFP cell survival.
The mark [16] stands for this setting: measured here: mesenchymal TEM4-18 mCherry cell survival.
Where [17] appears, read: MELAS cybrid survival, CellTiter-Glo 48 h, stronger effect = higher value.
Where [18] appears, read: Rieske KO mouse fibroblast survival, CellTiter-Glo 72 h.

The term viability denotes the share of living cells, or the viability signal relative to a control.

Values joined by “and” are separate entries in the source; they are usually repeats but may differ in a detail not shown here. Equal entries are not always repeated. Active and inactive are the calls of the source.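 Rule for the calls, unless noted: active = compound raises insulin release from rat beta cells at 5 mM glucose, no numeric limit stated; inactive = the rest.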

NAD(+) hydrolase SARM1 (Homo sapiens), sequence (Q6SZW1 whole entry, looked up): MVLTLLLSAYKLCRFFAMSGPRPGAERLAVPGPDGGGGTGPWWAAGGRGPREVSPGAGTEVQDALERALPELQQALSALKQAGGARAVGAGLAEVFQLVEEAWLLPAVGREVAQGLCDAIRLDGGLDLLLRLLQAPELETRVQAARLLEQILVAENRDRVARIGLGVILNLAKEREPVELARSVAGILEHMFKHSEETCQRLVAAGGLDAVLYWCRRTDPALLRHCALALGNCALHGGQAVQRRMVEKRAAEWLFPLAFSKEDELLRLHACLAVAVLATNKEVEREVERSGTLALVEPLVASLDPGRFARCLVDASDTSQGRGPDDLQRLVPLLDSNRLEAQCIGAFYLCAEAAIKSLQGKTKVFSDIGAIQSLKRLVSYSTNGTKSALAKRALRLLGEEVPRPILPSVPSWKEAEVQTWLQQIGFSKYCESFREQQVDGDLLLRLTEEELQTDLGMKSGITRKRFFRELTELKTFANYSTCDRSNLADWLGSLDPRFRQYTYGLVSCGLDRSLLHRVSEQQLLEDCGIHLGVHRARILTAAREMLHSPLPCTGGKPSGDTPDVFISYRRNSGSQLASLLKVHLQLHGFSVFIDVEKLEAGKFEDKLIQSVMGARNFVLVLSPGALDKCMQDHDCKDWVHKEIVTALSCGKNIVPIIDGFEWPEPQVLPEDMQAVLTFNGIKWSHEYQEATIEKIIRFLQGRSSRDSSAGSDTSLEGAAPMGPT

As for `O=C1OC2(c3ccc(O)cc3Oc3cc(O)ccc32)c2ccccc21`, in assay [1], the parasite load remaining is 58.1% (inactive). For the same molecule, in assay [1], the viability amounted to 92.3%. In addition, the nuclear beta-catenin stimulation in assay [2] (at 10 µM) is -0.4% (inactive); in assay [2] (stimulation, at 2 µM) it was 3.4%. Besides, in [3], the insulin secretion stimulation is 3.7% (inactive). In addition, in assay [4], the viability decrease was 6.1% (inactive). In addition, the tube area decrease in assay [5] was 15.8% (inactive). The GLP1 secretion stimulation in assay [6] was -2.3% (inactive). Moreover, in assay [7], the inhibition of viability is 9.8% (inactive). For the same molecule, the viability decrease (inhibition) is 16% (inactive) in assay [8] and -11.6% (inactive) in [9]. Further, the red/green cell ratio (normalised) in assay [10] was 1.43 (inactive). For the same molecule, the normalised cell number in assay [10] (setting [15]) turned out to be 1.11; in assay [10] (setting [16]), 1.6. The fold change in assay [11] (stronger effect = lower value, cell number ratio, induced over uninduced) was 0.894 (inactive); in assay [11] (measured here: relative caspase fold change +Dox/-Dox), 5.09. The cell count in assay [11] (measured here: total cells with miR-34 induction, stronger effect = lower value) was 11200; in assay [11] (measured here: total cells without miR-34 induction), 12500. For the same molecule, the remaining NAD in assay [12] is 10 nM (inactive).

On to `Cc1c(F)c(N2CCNC(C)C2)cc2c1c(=O)c(C(=O)O)cn2C1CC1` (configuration not stated), for which the nuclear beta-catenin stimulation in assay [2] (at 10 µM) was 0.7% (inactive); in [2] (stimulation, at 2 µM) it was -0.2%. In addition, in [3], the insulin secretion stimulation is 1.15% (inactive). Besides, in assay [4], the viability decrease is 57.3% (active). Also, the tube area decrease in [5] is -1% (inactive). For the same molecule, in assay [6], the GLP1 secretion stimulation was -0.4% (inactive). For the same molecule, the inhibition of viability in [7] is 39.5% (inactive). Besides, the results for the viability decrease (inhibition) in assay [8] and in [9] were 0% (inactive) and -10.1% (inactive), respectively. Further, in [10], the red/green cell ratio (normalised) is 1 (inactive). Further, the normalised cell number in [10] (setting [15]) amounted to 1.13; in assay [10] (setting [16]), 1.12. Further, the z-score was 0.28 (inactive) in assay [13] (setting [17]) and -0.0779 in assay [13] (setting [18]).

Regarding `Cc1cc(C(C#N)c2ccc(Cl)cc2)c(Cl)cc1NC(=O)c1cc(I)cc(I)c1O` (configuration not stated), the parasite load remaining in assay [1] was 10.9% (inactive). Further, the viability in [1] is 94.5%. The nuclear beta-catenin stimulation in assay [2] (at 10 µM) is 2.4% (inactive); in assay [2] (stimulation, at 2 µM), 1.5%. For the same molecule, the insulin secretion stimulation in assay [3] is -0.6% (inactive). Further, the viability decrease in assay [4] is 120% (active). Further, in [5], the tube area decrease was 111% (active). In assay [6], the GLP1 secretion stimulation is 14.4% (inactive). In [7], the inhibition of viability was 125% (active). Moreover, the results for the viability decrease (inhibition) in assay [8] and in assay [9] were 163% (active) and 101% (active), respectively. For the same molecule, the red/green cell ratio (normalised) in assay [10] was 0.8 (inactive). For the same molecule, the normalised cell number is 1.27 in [10] (setting [15]) and 1.02 in assay [10] (setting [16]). Besides, the remaining NAD in assay [12] was 10 nM (inactive). The z-score in assay [14] is 0.12 (inactive).

For the molecule `C[C@@]12C(=O)OC(=O)[C@]1(C)C1CCC2O1`, the nuclear beta-catenin stimulation in assay [2] (at 10 µM) was -1.7% (active); in [2] (stimulation, at 2 µM), 49.7%. Moreover, the insulin secretion stimulation in [3] was 2.3% (inactive). The viability decrease in assay [4] is 83.1% (active). Besides, the tube area decrease in [5] is 111% (active). Further, in assay [6], the GLP1 secretion stimulation was 20.1% (active). In addition, the inhibition of viability in [7] is 73% (active). For the same molecule, the viability decrease (inhibition) was 112% (active) in assay [8] and 91% (active) in [9]. Also, the red/green cell ratio (normalised) in [10] was 0.98 (inactive). The normalised cell number in assay [10] (setting [15]) came to 1.02; in assay [10] (setting [16]), 1.01.

Turning to `CN(C)CCCOc1nn(Cc2ccccc2)c2ccccc12`, the nuclear beta-catenin stimulation in [2] (at 10 µM) is 2.1% (inactive); in assay [2] (stimulation, at 2 µM) it was 0.5%. In addition, the insulin secretion stimulation in assay [3] was 86.5% (active). The viability decrease in assay [4] was 21.7% (inactive). Moreover, the tube area decrease in assay [5] is 12.8% (inactive). Besides, the GLP1 secretion stimulation in [6] was 6% (inactive). Further, in [7], the inhibition of viability was 46% (inactive). Further, the viability decrease (inhibition) is 82.6% (active) in [8] and 84.1% (active) in assay [9]. The red/green cell ratio (normalised) in assay [10] was 0.88 (inactive). Also, the normalised cell number in [10] (setting [15]) turned out to be 1.01; in assay [10] (setting [16]), 0.89. Moreover, the z-score was -0.315 (inactive) and 0.45 (inactive) and -0.608 (inactive) in assay [13] (setting [17]); -0.145 and 0.0321 and -1.45 in assay [13] (setting [18]); -0.89 (inactive) in assay [14]. Besides, the remaining NAD in assay [12] was 10 nM (inactive).
